# Reference: the supplement of paper PMC11172423
# Unmarked numbers belong to inactive results.
# Assays:
# [1] = tested on: Falciformispora senegalensis CBS197.79; test: growth relative to untreated control; higher = less inhibition, active = 20 or less
# Summary of the method: (§1)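 In 96-well plates, suspended hyphal fragments of M. mycetomatis MM55 or F. senegalensis CBS197.79 were exposed to compound at 100 or 25 µM for 7 days at 37 °C. The suspension medium was colourless RPMI 1640 with L-glutamine and MOPS, adjusted to 68–72% transmission at 660 nm. Viability was measured with MTS (2 h, 490 nm) or resazurin (600 nm). Growth means metabolic activity compared with the untreated growth control after blank correction of both with medium plus dye.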
# [2] = tested on: Madurella mycetomatis MM55; test: as above
# Summary of the method: as §1
Compound,growth ([1]; 25 µM),growth ([1]; 100 µM),growth ([2]; 25 µM),growth ([2]; 100 µM)
CN(C)[C@@H]1C(=O)C(C(N)=O)=C(O)[C@@]2(O)C(O)=C3C(=O)c4c(O)cccc4[C@@](C)(O)[C@H]3C[C@@H]12,99.7%,94.1%,–,–
CCOc1ccc(C(C)(C)COCc2cccc(Oc3ccccc3)c2)cc1,79.4%,39.3%,–,–
C[C@@H]1O[C@@H](O[C@@H]2C=C3CC[C@@H]4[C@H](CC[C@]5(C)[C@@H](c6ccc(=O)oc6)CC[C@]45O)[C@@]3(C)CC2)[C@H](O)[C@H](O)[C@H]1O,99.3%,104%,–,–
CN(c1cc(NC(=O)c2ccc(F)cc2)ccn1)C1CCN(Cc2cccc(F)c2)CC1,66%,30.2%,–,–
CC[C@@H]1CCC[C@H](O[C@H]2CC[C@H](N(C)C)[C@@H](C)O2)[C@@H](C)C(=O)C2=C[C@@H]3[C@@H](C=C(C)[C@@H]4C[C@@H](O[C@@H]5O[C@@H](C)[C@H](OC)[C@@H](OC)[C@H]5OC)C[C@@H]34)[C@@H]2CC(=O)O1.CC[C@@H]1CCC[C@H](O[C@H]2CC[C@H](N(C)C)[C@@H](C)O2)[C@@H](C)C(=O)C2=C[C@@H]3[C@@H](C=C[C@@H]4C[C@@H](O[C@@H]5O[C@@H](C)[C@H](OC)[C@@H](OC)[C@H]5OC)C[C@@H]34)[C@@H]2CC(=O)O1,78.1%,93.3%,–,–
N#CCNC(=O)c1cnccc1C(F)(F)F,85.9%,87.5%,–,–
CC(C)=CC1C(C(=O)OCN2C(=O)C3=C(CCCC3)C2=O)C1(C)C (configuration not stated),93.7%,100%,–,–
O=C(NC(=O)c1c(F)cccc1F)Nc1ccc(Cl)cc1,92.8%,84.5%,–,–
Clc1ccc(C(OCCN2CCCCC2)c2ccccc2)cc1 (configuration not stated),100%,13.2% (active),–,–
CN/C(=N/CC1CCOC1)N[N+](=O)[O-] (configuration not stated),91.8%,92.9%,90.9%,125%
CNC(=O)c1cc(C#N)cc(C)c1NC(=O)c1cc(Br)nn1-c1ncccc1Cl,89.6%,103%,69.7%,55.9%
CC1(C)C(C=C(Cl)Cl)C1C(=O)OC(C#N)c1ccc(F)c(Oc2ccccc2)c1 (configuration not stated),94%,73.5%,–,–
Cc1sc2c(c1C)C(c1ccc(Cl)cc1)=N[C@@H](CC(=O)OC(C)(C)C)c1nnc(C)n1-2,101%,97.4%,97.1%,4.14% (active)
CC1(C)C(C=C(Cl)Cl)C1C(=O)OCc1cccc(Oc2ccccc2)c1 (configuration not stated),70.4%,98.3%,–,–
CC[C@@H](C(=O)[C@@H](C)[C@@H](O)[C@H](C)[C@@H]1O[C@@H]([C@@H](CC)C(=O)O)CC[C@@H]1C)[C@H]1O[C@]2(C=C[C@@H](O)[C@]3(CC[C@@](C)([C@H]4CC[C@](O)(CC)[C@H](C)O4)O3)O2)[C@H](C)C[C@@H]1C,102%,102%,–,–
CCOC(=O)CC(SP(=S)(OC)OC)C(=O)OCC (configuration not stated),98.4%,95.2%,–,–
COc1ccc(C[C@H]2NC[C@H](O)[C@H]2OC(C)=O)cc1,5.78% (active),14.4% (active),111%,3.35% (active)
COC(C)(C)CCCC(C)C/C=C/C(C)=C/C(=O)OC(C)C (configuration not stated),89.3%,97.8%,47.7%,105%
CC(c1ccc(C(F)(F)F)nc1)S(C)(=O)=NC#N (configuration not stated),91.2%,90.7%,–,–
CC1(Nc2ncc3nc(Nc4cc(Cl)cc(C(F)(F)F)c4)n(C4CCNC4)c3n2)CC1 (configuration not stated),83.5%,52.1%,6.99% (active),6.62% (active)
CCOP(=S)(OCC)Oc1nc(Cl)c(Cl)cc1Cl,92.9%,69%,–,–

Compound,growth ([1]; 25 µM),growth ([1]; 100 µM),growth ([2]; 25 µM),growth ([2]; 100 µM)
CCOCn1c(-c2ccc(Cl)cc2)c(C#N)c(Br)c1C(F)(F)F,79.6%,76.5%,–,–
CNC(=O)Oc1cccc2ccccc12,99.6%,108%,–,–
CC(C)=CC1C(C(=O)OC(C#N)c2cccc(Oc3ccccc3)c2)C1(C)C (configuration not stated),78.2%,101%,–,–
Clc1cc(Cl)cc(Nc2nc3cnc(NC4CCCC4)cc3n2C2CCNC2)c1 (configuration not stated),52.2%,77.4%,–,–
C/C=C(\C)C(=O)O[C@H]1C[C@@H](OC(C)=O)[C@@]2(C(=O)OC)CO[C@H]3[C@@H](O)[C@@](C)([C@]45O[C@@]4(C)[C@H]4C[C@@H]5O[C@@H]5OC=C[C@@]54O)[C@H]4[C@]1(CO[C@]4(O)C(=O)OC)[C@@H]32,89.6%,96.1%,–,–
CN1CCN(C(=O)O[C@H]2c3nccnc3C(=O)N2c2ccc(Cl)cn2)CC1,106%,102%,–,–
CC1(C)CNC(=NN=C(C=Cc2ccc(C(F)(F)F)cc2)C=Cc2ccc(C(F)(F)F)cc2)NC1,88.7%,107%,–,–
CN/C(=N\[N+](=O)[O-])NCc1cnc(Cl)s1,90.6%,85.7%,–,–
O=C(NC(=O)c1c(F)cccc1F)Nc1ccc(Cl)c(Oc2ncc(C(F)(F)F)cc2Cl)c1,93%,84%,–,–
CN(C)CCn1c(Nc2cc(Cl)cc(C(F)(F)F)c2)nc2cnc(NC3CCCC3)cc21,94.1%,105%,39.6%,124%
CCN(Cc1ccc(Cl)nc1)/C(=C/[N+](=O)[O-])NC,95.3%,89.6%,86.9%,132%
CNC(=O)c1cc(Cl)cc(C)c1NC(=O)c1cc(Br)nn1-c1ncccc1Cl,93.3%,94.4%,–,–
CNC(=O)Oc1ccccc1OC(C)C,92.8%,97.7%,120%,129%
Cc1nc(N(C)C)nc(OC(=O)N(C)C)c1C,86.3%,87.9%,109%,137%
C=C(C)[C@H]1Cc2c(ccc3c2O[C@@H]2COc4cc(OC)c(OC)cc4[C@@H]2C3=O)O1,90.6%,102%,–,–
O=[N+]([O-])/C=C1\NCCCS1,86.4%,93.8%,94%,122%
CCS(=O)c1c(C#N)nn(-c2c(Cl)cc(C(F)(F)F)cc2Cl)c1N (configuration not stated),82.1%,83.7%,91.7%,92.4%
CC[C@H](C)[C@H]1O[C@]2(C=C[C@@H]1C)C[C@@H]1C[C@@H](C/C=C(\C)[C@@H](O[C@H]3C[C@H](OC)[C@@H](O[C@H]4C[C@H](OC)[C@@H](O)[C@H](C)O4)[C@H](C)O3)[C@@H](C)/C=C/C=C3\CO[C@@H]4[C@H](O)C(C)=C[C@@H](C(=O)O1)[C@]34O)O2.CO[C@H]1C[C@H](O[C@H]2[C@H](C)O[C@@H](O[C@@H]3/C(C)=C/C[C@@H]4C[C@@H](C[C@]5(C=C[C@H](C)[C@@H](C(C)C)O5)O4)OC(=O)[C@@H]4C=C(C)[C@@H](O)[C@H]5OC/C(=C\C=C\[C@@H]3C)[C@]54O)C[C@@H]2OC)O[C@@H](C)[C@@H]1O,92.5%,90%,75.2%,55.6%
N#Cc1nn(-c2c(Cl)cc(C(F)(F)F)cc2Cl)c(NCc2ccccn2)c1SC(F)F,85.6%,101%,47.2%,131%
COc1ccc(CCN2CCC(Nc3nc4ccccc4n3Cc3ccc(F)cc3)CC2)cc1,12.9% (active),15% (active),–,–
CC(C)(C#N)NC(=O)c1cc(Cl)cc(Cl)c1NC(=O)c1cc(Cl)nn1-c1ncccc1Cl,94.4%,94.6%,–,–
